Our source for the inhibition values is ChEMBL document CHEMBL1961873, “Compounds: GSK PKIS; Assays: Nanosyn kinase panel” (2012).

Assay [1] concerns the target T1, Serine/threonine-protein kinase Nek9 (Homo sapiens) (UniProt Q8TD19).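 Also: each value is a mean percent inhibition of NEK9.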
T1 sequence (whole entry): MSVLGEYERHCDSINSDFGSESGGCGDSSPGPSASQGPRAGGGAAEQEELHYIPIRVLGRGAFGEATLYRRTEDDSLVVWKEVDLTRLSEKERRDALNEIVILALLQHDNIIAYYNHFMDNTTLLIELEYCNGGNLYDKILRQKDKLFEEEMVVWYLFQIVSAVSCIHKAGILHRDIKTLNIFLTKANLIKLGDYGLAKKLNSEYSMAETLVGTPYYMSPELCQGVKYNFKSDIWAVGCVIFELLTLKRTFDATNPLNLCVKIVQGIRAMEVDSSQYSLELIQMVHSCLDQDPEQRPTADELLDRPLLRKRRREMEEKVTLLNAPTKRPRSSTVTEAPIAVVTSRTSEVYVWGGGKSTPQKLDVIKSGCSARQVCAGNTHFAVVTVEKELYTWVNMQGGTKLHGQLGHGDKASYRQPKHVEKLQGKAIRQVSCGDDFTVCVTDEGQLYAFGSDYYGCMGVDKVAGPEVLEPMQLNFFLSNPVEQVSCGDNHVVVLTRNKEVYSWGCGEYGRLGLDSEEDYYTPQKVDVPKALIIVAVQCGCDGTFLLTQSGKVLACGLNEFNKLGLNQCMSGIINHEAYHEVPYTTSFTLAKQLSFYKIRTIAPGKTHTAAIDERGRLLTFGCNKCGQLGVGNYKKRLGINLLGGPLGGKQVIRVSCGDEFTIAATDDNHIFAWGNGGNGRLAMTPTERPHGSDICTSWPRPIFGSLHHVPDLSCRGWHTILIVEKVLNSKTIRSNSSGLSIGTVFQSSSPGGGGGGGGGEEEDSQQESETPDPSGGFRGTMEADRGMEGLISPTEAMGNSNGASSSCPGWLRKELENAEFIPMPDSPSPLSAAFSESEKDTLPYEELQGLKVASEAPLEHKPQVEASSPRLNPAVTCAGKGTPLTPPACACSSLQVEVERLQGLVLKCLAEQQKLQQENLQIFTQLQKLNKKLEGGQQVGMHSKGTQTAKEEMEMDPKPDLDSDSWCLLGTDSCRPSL
The settings on record: at 1 µM.

For assay [2], the target named is Serine/threonine-protein kinase PLK1 (Homo sapiens) (UniProt P53350). To be noted: at 0.1 µM.
Assay [3] shares this target. The settings on record: at 1 µM.
Assay [4] concerns the target T2, Dual specificity protein kinase TTK (Homo sapiens) (UniProt P33981).
T2 sequence (whole entry): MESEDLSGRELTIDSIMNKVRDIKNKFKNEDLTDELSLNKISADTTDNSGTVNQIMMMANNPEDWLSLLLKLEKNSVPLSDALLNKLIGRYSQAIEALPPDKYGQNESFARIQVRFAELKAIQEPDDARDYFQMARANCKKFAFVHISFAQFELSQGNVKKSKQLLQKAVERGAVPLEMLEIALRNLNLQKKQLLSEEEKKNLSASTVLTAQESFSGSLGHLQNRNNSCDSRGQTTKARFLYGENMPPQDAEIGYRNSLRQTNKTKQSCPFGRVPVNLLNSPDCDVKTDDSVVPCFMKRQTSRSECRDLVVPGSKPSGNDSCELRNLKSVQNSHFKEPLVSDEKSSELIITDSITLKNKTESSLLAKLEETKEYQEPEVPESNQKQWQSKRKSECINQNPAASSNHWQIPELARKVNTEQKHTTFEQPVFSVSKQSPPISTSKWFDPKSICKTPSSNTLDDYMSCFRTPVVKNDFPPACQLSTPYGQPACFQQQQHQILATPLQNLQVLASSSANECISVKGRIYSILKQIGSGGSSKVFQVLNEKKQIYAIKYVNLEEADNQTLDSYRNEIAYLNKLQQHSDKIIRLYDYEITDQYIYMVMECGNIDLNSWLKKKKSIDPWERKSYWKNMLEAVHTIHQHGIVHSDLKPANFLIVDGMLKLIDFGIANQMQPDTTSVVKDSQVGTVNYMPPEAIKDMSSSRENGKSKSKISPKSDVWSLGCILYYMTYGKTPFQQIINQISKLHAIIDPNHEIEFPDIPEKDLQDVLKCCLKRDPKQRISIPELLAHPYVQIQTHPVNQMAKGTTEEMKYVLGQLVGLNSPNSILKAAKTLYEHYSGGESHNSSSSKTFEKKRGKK
The settings on record: at 0.1 µM.

Assay [5] concerns T3, Receptor-type tyrosine-protein kinase FLT3 (Homo sapiens), P36888 [D835Y].
T3 sequence (whole entry): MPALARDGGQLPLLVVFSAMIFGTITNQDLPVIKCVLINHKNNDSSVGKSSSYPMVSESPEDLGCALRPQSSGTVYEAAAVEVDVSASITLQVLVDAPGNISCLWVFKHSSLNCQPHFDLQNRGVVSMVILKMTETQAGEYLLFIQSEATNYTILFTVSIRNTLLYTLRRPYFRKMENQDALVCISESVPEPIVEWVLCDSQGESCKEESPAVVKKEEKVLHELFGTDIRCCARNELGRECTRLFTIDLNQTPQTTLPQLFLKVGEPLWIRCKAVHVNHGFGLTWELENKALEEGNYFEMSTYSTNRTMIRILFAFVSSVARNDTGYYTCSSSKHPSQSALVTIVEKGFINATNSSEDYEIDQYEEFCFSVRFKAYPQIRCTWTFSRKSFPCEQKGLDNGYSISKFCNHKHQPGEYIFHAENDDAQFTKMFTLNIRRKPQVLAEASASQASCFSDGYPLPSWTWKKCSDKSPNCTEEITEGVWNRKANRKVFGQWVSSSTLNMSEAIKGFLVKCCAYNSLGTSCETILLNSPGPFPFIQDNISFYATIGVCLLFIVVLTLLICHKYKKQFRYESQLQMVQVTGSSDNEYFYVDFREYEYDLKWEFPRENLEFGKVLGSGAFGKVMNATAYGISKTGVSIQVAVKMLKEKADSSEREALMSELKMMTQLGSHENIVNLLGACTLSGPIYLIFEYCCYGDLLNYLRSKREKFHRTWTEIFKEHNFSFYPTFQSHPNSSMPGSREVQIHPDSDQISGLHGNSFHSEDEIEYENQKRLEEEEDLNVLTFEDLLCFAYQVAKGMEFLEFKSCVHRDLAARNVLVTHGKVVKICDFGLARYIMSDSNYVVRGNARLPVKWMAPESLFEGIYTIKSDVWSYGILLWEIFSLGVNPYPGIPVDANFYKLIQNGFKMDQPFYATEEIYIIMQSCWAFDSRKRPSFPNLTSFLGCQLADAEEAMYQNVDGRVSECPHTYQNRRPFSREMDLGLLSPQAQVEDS
The settings on record: at 1 µM.

Assay [6] addresses Vascular endothelial growth factor receptor 3 (Homo sapiens) (UniProt P35916). To be noted: at 0.1 µM.
Assay [7] has the same target. The settings on record: at 1 µM.
Assay [8] deals with Macrophage colony-stimulating factor 1 receptor (Homo sapiens) (UniProt P07333). The settings on record: at 0.1 µM.
For assay [9] the target is unchanged. The settings on record: at 1 µM.
Assay [10] concerns the target Tyrosine-protein kinase Fyn (Homo sapiens) (UniProt P06241). To be noted: at 0.1 µM.

Molecules are shown by their SMILES.

Serine/threonine-protein kinase PLK1 (Homo sapiens), sequence (P53350 whole entry): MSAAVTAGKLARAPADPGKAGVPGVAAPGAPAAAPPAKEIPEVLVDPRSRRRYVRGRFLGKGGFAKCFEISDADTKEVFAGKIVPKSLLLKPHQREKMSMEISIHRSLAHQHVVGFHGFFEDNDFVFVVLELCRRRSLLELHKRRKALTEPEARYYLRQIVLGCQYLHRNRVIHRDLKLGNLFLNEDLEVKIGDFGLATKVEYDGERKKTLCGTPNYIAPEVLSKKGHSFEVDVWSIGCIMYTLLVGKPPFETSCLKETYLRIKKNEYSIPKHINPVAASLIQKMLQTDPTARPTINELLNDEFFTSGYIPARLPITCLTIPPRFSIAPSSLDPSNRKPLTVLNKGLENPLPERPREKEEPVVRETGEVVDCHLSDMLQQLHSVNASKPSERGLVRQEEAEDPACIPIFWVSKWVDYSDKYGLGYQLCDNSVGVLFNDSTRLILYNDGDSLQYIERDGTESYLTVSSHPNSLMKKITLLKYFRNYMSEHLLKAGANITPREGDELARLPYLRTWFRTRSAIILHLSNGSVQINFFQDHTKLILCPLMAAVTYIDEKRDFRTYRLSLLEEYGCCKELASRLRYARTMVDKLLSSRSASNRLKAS
Vascular endothelial growth factor receptor 3 (Homo sapiens), sequence (P35916 whole entry): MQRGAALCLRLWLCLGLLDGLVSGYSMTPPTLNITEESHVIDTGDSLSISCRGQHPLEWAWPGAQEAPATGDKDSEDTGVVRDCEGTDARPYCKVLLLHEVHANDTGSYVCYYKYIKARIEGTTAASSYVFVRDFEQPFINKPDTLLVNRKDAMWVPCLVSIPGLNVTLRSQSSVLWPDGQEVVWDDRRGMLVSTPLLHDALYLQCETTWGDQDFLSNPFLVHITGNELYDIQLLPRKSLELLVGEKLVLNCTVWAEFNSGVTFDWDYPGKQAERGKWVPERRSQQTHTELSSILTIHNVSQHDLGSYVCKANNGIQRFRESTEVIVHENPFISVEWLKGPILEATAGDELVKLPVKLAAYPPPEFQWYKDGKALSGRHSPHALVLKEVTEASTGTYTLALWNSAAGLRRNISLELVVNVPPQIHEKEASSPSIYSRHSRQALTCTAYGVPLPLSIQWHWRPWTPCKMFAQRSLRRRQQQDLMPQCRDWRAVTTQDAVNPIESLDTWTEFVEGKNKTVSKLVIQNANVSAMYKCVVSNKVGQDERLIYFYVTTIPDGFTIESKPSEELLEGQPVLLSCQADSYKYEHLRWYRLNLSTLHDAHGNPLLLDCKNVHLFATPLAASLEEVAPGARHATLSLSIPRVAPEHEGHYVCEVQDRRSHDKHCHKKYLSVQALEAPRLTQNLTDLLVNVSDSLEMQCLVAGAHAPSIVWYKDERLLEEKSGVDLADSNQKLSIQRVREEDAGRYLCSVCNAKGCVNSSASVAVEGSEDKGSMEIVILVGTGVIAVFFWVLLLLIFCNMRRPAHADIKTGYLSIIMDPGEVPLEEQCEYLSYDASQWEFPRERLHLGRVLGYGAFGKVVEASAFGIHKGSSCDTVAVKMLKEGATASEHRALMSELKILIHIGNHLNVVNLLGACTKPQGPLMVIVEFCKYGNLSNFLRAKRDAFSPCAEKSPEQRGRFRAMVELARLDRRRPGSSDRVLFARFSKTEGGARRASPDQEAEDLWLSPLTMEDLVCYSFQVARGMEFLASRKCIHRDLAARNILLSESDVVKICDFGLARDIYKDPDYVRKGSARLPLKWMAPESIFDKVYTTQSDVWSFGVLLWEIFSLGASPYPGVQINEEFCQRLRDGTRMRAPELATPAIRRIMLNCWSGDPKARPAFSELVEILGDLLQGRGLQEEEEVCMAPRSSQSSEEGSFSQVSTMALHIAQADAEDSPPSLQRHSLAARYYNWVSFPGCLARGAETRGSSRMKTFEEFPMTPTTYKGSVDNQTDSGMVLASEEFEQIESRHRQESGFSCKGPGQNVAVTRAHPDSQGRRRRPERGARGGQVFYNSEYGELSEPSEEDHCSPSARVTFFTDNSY
Macrophage colony-stimulating factor 1 receptor (Homo sapiens), sequence (P07333 whole entry): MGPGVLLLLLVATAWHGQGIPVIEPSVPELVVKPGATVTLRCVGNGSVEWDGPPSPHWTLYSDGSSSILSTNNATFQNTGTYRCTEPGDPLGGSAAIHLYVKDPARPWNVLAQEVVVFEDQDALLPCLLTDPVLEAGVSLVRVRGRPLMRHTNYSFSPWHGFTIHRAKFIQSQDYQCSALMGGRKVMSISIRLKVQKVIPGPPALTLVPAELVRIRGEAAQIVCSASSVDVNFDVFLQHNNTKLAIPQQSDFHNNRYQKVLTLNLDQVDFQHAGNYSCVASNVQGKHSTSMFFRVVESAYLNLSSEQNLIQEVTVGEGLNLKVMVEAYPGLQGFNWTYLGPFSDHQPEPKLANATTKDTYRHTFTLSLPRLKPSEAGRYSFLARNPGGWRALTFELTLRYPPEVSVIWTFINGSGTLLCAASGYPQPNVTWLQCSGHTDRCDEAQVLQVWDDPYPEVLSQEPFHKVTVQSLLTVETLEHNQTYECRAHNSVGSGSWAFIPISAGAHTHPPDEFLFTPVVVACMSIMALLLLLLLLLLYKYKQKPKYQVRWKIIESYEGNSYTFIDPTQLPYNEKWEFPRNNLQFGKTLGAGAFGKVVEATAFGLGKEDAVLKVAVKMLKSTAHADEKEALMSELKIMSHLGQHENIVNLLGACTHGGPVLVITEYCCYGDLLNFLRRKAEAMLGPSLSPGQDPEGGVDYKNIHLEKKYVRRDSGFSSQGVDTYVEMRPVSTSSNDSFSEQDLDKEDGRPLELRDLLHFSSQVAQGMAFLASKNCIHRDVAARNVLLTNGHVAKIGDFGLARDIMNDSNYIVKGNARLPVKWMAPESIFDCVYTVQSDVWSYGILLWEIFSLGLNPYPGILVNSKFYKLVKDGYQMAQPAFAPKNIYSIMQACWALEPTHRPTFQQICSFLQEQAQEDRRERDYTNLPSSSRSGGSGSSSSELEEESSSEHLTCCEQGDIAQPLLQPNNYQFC
Tyrosine-protein kinase Fyn (Homo sapiens), sequence (P06241 2-537 limits assumed): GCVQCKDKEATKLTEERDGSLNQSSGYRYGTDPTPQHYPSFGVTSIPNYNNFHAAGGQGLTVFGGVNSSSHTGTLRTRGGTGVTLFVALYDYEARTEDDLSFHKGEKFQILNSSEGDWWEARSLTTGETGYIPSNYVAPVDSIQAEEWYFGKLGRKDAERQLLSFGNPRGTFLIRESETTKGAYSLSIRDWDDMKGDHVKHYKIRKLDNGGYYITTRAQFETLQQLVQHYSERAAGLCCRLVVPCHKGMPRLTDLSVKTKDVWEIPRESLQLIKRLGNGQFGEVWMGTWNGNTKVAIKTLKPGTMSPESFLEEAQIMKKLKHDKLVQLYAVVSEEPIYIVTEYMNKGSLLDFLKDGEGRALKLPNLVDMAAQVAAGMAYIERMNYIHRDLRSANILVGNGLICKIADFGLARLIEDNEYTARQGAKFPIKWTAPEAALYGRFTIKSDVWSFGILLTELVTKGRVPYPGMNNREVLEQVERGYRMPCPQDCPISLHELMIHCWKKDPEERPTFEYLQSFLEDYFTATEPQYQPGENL

One may read the inhibition as the drop in the measured response relative to a control, in per cent. In the case of `Fc1ccc(-c2cc(-c3c[nH]nc3-c3ccccn3)ccn2)cc1`, the inhibition in [1] was 12.6%; in [2] it was 3.3%; in [3] it was 3.1%; in assay [4], 11.3%; in assay [5], 0.71%; in assay [6], -1.38%. Moreover, the inhibition in assay [7] is 1.05%; in [8], 0.08%; in [9] it was 3.27%; in [10] it was 3.45%.

For `CCn1c(-c2nonc2N)nc2ccccc21`, the inhibition is 0.94% in [1]; 6.53% in assay [2]; 2.85% in assay [3]; 3.51% in assay [4]; -3.67% in [5]; 5.92% in [6]. Moreover, the inhibition in assay [7] turned out to be 5.29%; in [8], 0.61%; in assay [9], 2.71%; in assay [10] it was 0.86%.

As for `CCCN(CCS(C)(=O)=O)Cc1ccc(-c2ccc3ncnc(Nc4ccc(OCc5cccc(F)c5)c(Cl)c4)c3c2)o1`, the inhibition in assay [1] is 4.13%; in assay [2] it was 1.28%; in assay [3] it was 1.62%; in assay [4], 2.14%; in [5] it was 0.99%; in [6], -1.86%. Besides, the inhibition in assay [7] is -0.27%; in [8] it was 0.78%; in [9], 1%; in [10], 1.13%.

Regarding `COc1cc2c(cc1Nc1nc(Nc3ccsc3C(N)=O)c3cc[nH]c3n1)N(C(=O)CN(C)C)CCC2(C)C`, the inhibition in [1] was determined as 9.86%; in assay [2], 56.7%; in assay [3], 89.4%; in assay [4], 40%; in [5] it was 22.1%; in assay [6] it was 3.15%. The inhibition amounted to 5.12% in [7], 81.7% in assay [8], 94.3% in [9] and 0.64% in [10].

As to `COC(=O)Nc1nc2ccc(Oc3ccc(NC(=O)Nc4cccc(Cl)c4)cc3)cc2[nH]1`, the inhibition in assay [1] is 2.84%; in [2] it was -0.55%; in assay [3], 0.69%; in assay [4], 2.99%; in assay [5], 1.8%; in assay [6] it was 4.07%. In addition, the inhibition in assay [7] was 9.34%; in assay [8] it was 16.5%; in assay [9], 45.2%; in assay [10] it was 0.86%.

Turning to `CNC(=O)c1cc(-c2ccc(F)cc2)cc(-c2ccc(S(=O)(=O)N3CCCC3)cc2)c1N`, the inhibition in [1] came out at 7.69%; in assay [2], 2.97%; in assay [3], 3.38%; in assay [4], 4.67%; in assay [5], 5.93%; in [6] it was 0.74%. Also, the inhibition in assay [7] amounted to 2.49%; in assay [8] it was 0.47%; in [9], 1.28%; in assay [10], 1.22%.

For `COc1ccc(CNC(=O)c2ccc(-c3cc(-c4nnc(C)o4)ccc3C)cc2)cc1`, the inhibition was 6.3% in assay [1]; 2.95% in assay [2]; 1.61% in [3]; 1.98% in [4]; -2.55% in assay [5]; -1.03% in [6]. In addition, the inhibition in [7] is -1.53%; in assay [8], 1.47%; in [9], 0.46%; in assay [10], 0.71%.

Take `CCc1nn2ncccc2c1-c1ccnc(NC2CC2)n1`: the inhibition is 9.21% in assay [1]; 1.29% in assay [2]; 4.87% in [3]; -1.9% in assay [4]; 8.73% in [5]; 4.93% in assay [6]. In addition, the inhibition in assay [7] came out at 4.12%; in [8] it was 2.72%; in [9], 4.83%; in assay [10], 1.74%.

`CC1=C(C(=O)Nc2cc(Cl)c3[nH]ncc3c2)C(c2ccc(C(F)(F)F)cc2)CC(=O)N1` (stereo not given): the inhibition in [1] is 8.4%; in assay [2], 4.17%; in assay [3], 4.12%; in assay [4] it was 5.88%; in assay [5] it was 1.66%; in assay [6], -0.3%. Also, the inhibition in assay [7] is -1.34%; in [8], 5.21%; in [9], 1.8%; in [10], 0.13%.
